# Measured values taken from PubChem BioAssay (NCATS).
# Inconclusive results are not listed. Entries that show only a call come without a potency. Activity calls are given as the source filed them. The call rests on the fitted dose curve; in most records, active means well fitted curve in the direction sought with a large enough effect; inconclusive means small, poorly fitted or top-dose-only effect, or another doubt; inactive means no such curve, though single readings can be large; an effect the other way counts as inactive or inconclusive.
# How the values were obtained:
# [1] = biological target: Glutathione peroxidase 1 (Homo sapiens) (UniProt P07203); assay: Primary qHTS Assay for Inhibitors of Recombinant Selenoprotein Glutathione Peroxidase 1 (GPX1) (AID 1845191); further: nearly all actives have a fitted effect of over 65% in size
# In short: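 GR-coupled assay: compounds preincubated 30 min at room temperature with GPX1, then reaction started with CHP; final 10 nM GPX1, 1 mM GSH, 0.5 mM CHP, 0.5 mM NADPH, 100 nM GR, 0.01% BSA, pH 7.5 Tris buffer. NADPH fluorescence (340/450 nm) read at 0 and 15 min.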
# [2] = biological target: Phospholipid hydroperoxide glutathione peroxidase GPX4 (Homo sapiens) (UniProt P36969); assay: Primary qHTS Assay for Inhibitors of Recombinant Selenoprotein Glutathione Peroxidase 4 (GPX4) (AID 1845192); further: nearly all actives have a fitted effect of over 65% in size
# In short: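 GR-coupled assay: recombinant GPX4 preincubated 30 min with compound at room temperature; final 200 nM GPX4, 1 mM GSH, 0.5 mM cumene hydroperoxide, 0.5 mM NADPH, 100 nM GR, 0.01% BSA, pH 7.5 Tris. NADPH fluorescence (340/450 nm) read at 0 and 15 min.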
# [3] = biological target: Luciferin 4-monooxygenase (Photinus pyralis) (UniProt P08659); assay: Primary firefly luciferase (FLuc) qHTS assay for identification of artifact compounds. (AID 1845220); further: nearly all actives have a fitted effect of over 60% in size; further: potency means the concentration at half of the fitted maximal effect
# In short: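 Enzymatic FLuc inhibition assay: compounds pre-exposed to luciferin/ATP (10 uM each) for 15 min, then purified P. pyralis enzyme at 10 nM added. Read-out: luminescence at 5 min.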
# [4] = Primary fluorescence-based thiol-reactive (MSTI) qHTS assay for identification of artifact compounds. (AID 1845221); further: nearly all actives have a fitted effect of over 65% in size; further: potency means the concentration at half of the fitted maximal effect
# In short: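 One-hour, room-temperature, dark incubation of compound with 4 uM MSTI in PBS (pH 7.4, 2% DMSO) precedes a fluorescence read at 525 nm excitation, 598 nm emission; Hill-equation fitting yields concentration-response values.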
# [5] = tested on: Nanoluciferase (engineered Oplophorus gracilirostris luciferase); assay: Primary Nanoluciferase (NLuc) qHTS assay for identification of artifact compounds. (AID 1845222); further: potency means the concentration at half of the fitted maximal effect
# In short: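 S16 cell supernatant NLuc, 1:55; cpds qHTS; 15 min RT dark; Nano-Glo substrate 1:100, 5 min; luminescence; Hill fit of % inhibition.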
# [6] = Primary redox qHTS assay for identification of artifact compounds. (AID 1845223)
# In short: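 Amplex Red (25 uM) and HRP (250 mU/mL) in HBSS, with compounds for 15 min, then 250 uM DTT for 30 min, room temperature, dark. Fluorescence 525/598 nm read; normalized to DMSO and 10 uM DA3003; Hill fit.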
# [7] = Quantitative High-Throughput drug screen in 47 multiple myeloma cell lines against the NCATS MIPE library collection: Delta47_JCRB cell viability assay (AID 1918925; further: potency means the concentration at half of the fitted maximal effect; nearly all actives have a fitted effect of over 45% in size)
# In short: (§1)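 Primary qHTS used for cherry-picking: cells at 500/well, library compounds for 48 h (37C, 5% CO2), luminescent ATP assay.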
# [8] = Quantitative High-Throughput drug screen in 47 multiple myeloma cell lines against the NCATS MIPE library collection: EJM_DSMZ cell viability assay (AID 1918926; further: nearly all actives have a fitted effect of over 30% in size; further: potency means the concentration at half of the fitted maximal effect)
# In short: as §1
# [9] = Quantitative High-Throughput drug screen in 47 multiple myeloma cell lines against the NCATS MIPE library collection: FR4_PLB cell viability assay (AID 1918924; further: nearly all actives have a fitted effect of over 35% in size; further: potency means the concentration at half of the fitted maximal effect)
# In short: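 Myeloma cell lines, 500 cells per well, exposed to MIPE 4.0 library compounds for 48 h at 37C, 5% CO2. Viability from ATP by CellTiter-Glo luminescence; normalised to DMSO (100%) and media-only (0%) wells.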
# Chain of Phospholipid hydroperoxide glutathione peroxidase GPX4 (Homo sapiens) (P36969 whole entry, looked up): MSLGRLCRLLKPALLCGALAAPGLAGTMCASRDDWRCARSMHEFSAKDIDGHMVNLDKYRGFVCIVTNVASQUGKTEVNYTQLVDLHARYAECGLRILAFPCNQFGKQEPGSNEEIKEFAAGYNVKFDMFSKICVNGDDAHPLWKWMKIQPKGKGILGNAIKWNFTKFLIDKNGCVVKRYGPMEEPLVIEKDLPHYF
# Chain of Glutathione peroxidase 1 (Homo sapiens) (P07203 whole entry, looked up): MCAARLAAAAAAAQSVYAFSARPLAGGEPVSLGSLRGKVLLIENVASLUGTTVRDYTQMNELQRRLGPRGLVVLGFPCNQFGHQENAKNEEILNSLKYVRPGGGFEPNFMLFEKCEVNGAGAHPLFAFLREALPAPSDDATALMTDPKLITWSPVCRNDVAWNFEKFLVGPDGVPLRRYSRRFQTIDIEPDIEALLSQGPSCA
Compound,Potency [1],Potency [2],Potency [3],Potency [4],Potency [5],outcome [6],Potency [7],Potency [8],Potency [9]
Cc1ccc(Nc2cc(-c3cccc(N4C(=O)c5ccccc5C4=O)c3)ncn2)cc1NS(C)(=O)=O,inactive,inactive,inactive,inactive,inactive,inactive,14.8 µM (active),26.4 µM (active),–
CC(=O)Nc1ccc([C@H](C)C(=O)Nc2ncc(C(C)C)s2)cc1,inactive,inactive,inactive,inactive,inactive,inactive,1.48 µM (active),0.743 µM (active),1.87 µM (active)
O=C(NC1CCOCC1)c1ccc(-c2cc(-c3cn[nH]c3-c3ccccn3)ccn2)cc1,inactive,inactive,inactive,inactive,inactive,inactive,–,inactive,inactive
COCCOC(=O)C1=C(C)NC2=C(C(=O)CC(c3ccccc3OC)C2)C1c1cccc(O)c1 (stereo not given),inactive,inactive,inactive,inactive,inactive,inactive,1.05 µM (active),–,14.8 µM (active)
CC(C)(C)c1cc(C(=O)O)c(NC(=O)Nc2ccc3[nH]ncc3c2)s1,inactive,inactive,16.9 µM (active),1.06 µM (active),inactive,inactive,–,inactive,inactive
O=C(O)c1ccccc1C(=O)Nc1ccc(-c2ccccc2)cc1,inactive,inactive,23.9 µM (active),–,23.9 µM (active),inactive,–,–,inactive
CC(C)C(=O)Oc1ccc(CO)cc1[C@H](CCN(C(C)C)C(C)C)c1ccccc1,inactive,inactive,inactive,inactive,inactive,inactive,–,inactive,–
COc1ccc2c(Oc3ccc(NC(=O)c4c(C)n(CC(C)(C)O)n(-c5ccccc5)c4=O)nc3)ccnc2c1,inactive,inactive,inactive,inactive,inactive,–,–,–,20.9 µM (active)
